Source: PubChem BioAssay (Tox21)
Several values for one entry are separate records, joined by “and”; a condition that tells them apart may be missing. Equal values may be shown once. Records with an inconclusive call do not appear. Entries that show only a call come without a potency. More than one record can exist for a structure, and the calls need not agree. Activity calls are given as the source filed them. Unless noted, calls follow the shape of the dose curve; as a rule, active = well fitted curve in the direction sought with a large enough effect in the repeat runs; inconclusive = weak or mixed curves; inactive = no such curve, though single readings can be large; an effect the other way counts as inactive or inconclusive.

Tests used:
[1] = qHTS assay for small molecule agonists of the p53 signaling pathway (AID 651631; calls by dose curve; also: nearly all actives have a fitted effect of over 15% in size; also: potency is read from the fitted curve at half-maximal effect)
Summary of the method: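 p53RE-bla HCT-116 cells; compounds 16 h, 37 °C; LiveBLAzer B/G FRET substrate 2 h RT; fluorescence intensity read-out, qHTS format.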

[2] = qHTS assay for small molecules that induce genotoxicity in human embryonic kidney cells expressing luciferase-tagged ATAD5 (AID 651632); also: nearly all actives have a fitted effect of over 15% in size
Summary of the method: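 Test compounds were delivered by pin tool onto HEK293T reporter cells (2,000/well) expressing ATAD5 fused to luciferase. After 16 hr at 37C, 5% CO2, Amplite was added for 30 min at room temperature and luminescence was measured.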

[3] = qHTS assay for small molecule agonists of the p53 signaling pathway - cell viability (AID 651633; calls by dose curve; also: nearly all actives have a fitted effect of over 30% in size; also: potency is read from the fitted curve at half-maximal effect)
Summary of the method: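 p53RE-bla cells were treated with compound for 16 hours at 37 C. Cytotoxicity was then measured as CellTiter-Glo luminescence after 30 min at room temperature.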

[4] = qHTS assay for small molecules that induce genotoxicity in human embryonic kidney cells expressing luciferase-tagged ATAD5 - cell viability (AID 651634; calls by dose curve; also: nearly all actives have a fitted effect of over 25% in size; also: potency is read from the fitted curve at half-maximal effect)
Summary of the method: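 Quantitative high-throughput format. HEK293T cells expressing ATAD5 fused to luciferase were plated at 2,000 cells/well and treated 15.5 hr with compound versus DMSO. Viability was determined by fluorescent live-cell protease substrate, 30 min at 37C.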

[5] = qHTS assay for small molecule disruptors of the mitochondrial membrane potential - cell viability (AID 720634; calls by dose curve; also: nearly all actives have a fitted effect of over 20% in size; also: potency is read from the fitted curve at half-maximal effect)
Summary of the method: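 Same-well counter-screen: following the MMP dye addition, CellTiter-Glo was added to 1 hr compound-treated HepG2 cells and luminescence read after 30 min at room temperature.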

[6] = qHTS assay for small molecule disruptors of the mitochondrial membrane potential (AID 720635); also: potency is read from the fitted curve at half-maximal effect
Summary of the method: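 HepG2 cells exposed to compound 1 hr at 37C, then Mito-MPS dye 30 min. Ratio read of aggregate (540/590 nm) versus monomer (490/535 nm) fluorescence.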

[7] = qHTS assay to test for compound auto fluorescence at 535 nm (green) in HepG2 cells (AID 720675)
[8] = qHTS assay to test for compound auto fluorescence at 460 nm (blue) in HEK293 cells (AID 720678)
Summary of the method: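 Intrinsic compound fluorescence is recorded in live HEK293 cultures after overnight incubation at 37C, 5% CO2, using excitation 405 nm and emission 460 nm. Values are referenced to triamterene.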

[9] = qHTS assay to test for compound auto fluorescence at 535 nm (green) in HEK293 cells (AID 720680)
[10] = qHTS assay to test for compound auto fluorescence at 460 nm (blue) in HEK293 cell free culture (AID 720681)
Summary of the method: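 Compounds were added to cell-free DMEM with 10% FBS and fluorescence read directly. The blue channel used 405 nm excitation and 460 nm emission, with triamterene as the reference fluorophore.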

[11] = qHTS assay to test for compound auto fluorescence at 535 nm (green) in HEK293 cell free culture (AID 720682)
Summary of the method: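 Cell-free medium (DMEM, 10% FBS) receives compound or DMSO by pintool. Plate read directly at Ex 485/Em 535 nm. Signal converted to fluorescein equivalency.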

[12] = qHTS assay to test for compound auto fluorescence at 590 nm (red) in HEK293 cell free culture (AID 720683)
Summary of the method: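 Cell-free wells of DMEM with 10% FBS received compound, and intrinsic fluorescence was read at excitation/emission 540/590 nm. Values expressed as equivalence to Rose Bengal sodium.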

[13] = qHTS assay to test for compound auto fluorescence at 590 nm (red) in HepG2 cell free culture (AID 720684)
Summary of the method: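 Auto fluorescence equivalency versus Rose Bengal sodium, red channel Ex/Em 540/590 nm; compounds in cell-free MEM/10% FBS; DMSO vehicle control.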

[14] = qHTS assay to test for compound auto fluorescence at 460 nm (blue) in HepG2 cell free culture (AID 720685)
Summary of the method: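 Cell-free plates of MEM plus 10% FBS received 23 nL compound or DMSO vehicle; blue-channel (405/460 nm) intensity scored against triamterene as reference fluorophore.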

[15] = qHTS assay to test for compound auto fluorescence at 535 nm (green) in HepG2 cell free culture (AID 720686)
[16] = qHTS assay to test for compound auto fluorescence at 460 nm (blue) in HepG2 cells (AID 720687)
Summary of the method: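 HepG2 cells in MEM with 10% FBS, attached overnight at 37 C, were exposed to compound or DMSO for 1 hr at 37 C, 5% CO2. Blue fluorescence was read at 405/460 nm, with triamterene as reference fluorophore.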

[17] = qHTS assay to test for compound auto fluorescence at 590 nm (red) in HepG2 cells (AID 720674)
Summary of the method: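 Fluorescence at 590 nm emission following 540 nm excitation was recorded from HepG2 wells one hour after compound transfer, with DMSO-only wells as vehicle and Rose Bengal sodium equivalency as the scale.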

[18] = qHTS assay to test for compound auto fluorescence at 590 nm (red) in HEK293 cells (AID 720679)
Summary of the method: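 Red autofluorescence, HEK293 cells: 2,000 cells/well; attach 4-5 hr 37C; add 23 nL cpd or DMSO; incubate o/n 37C 5% CO2; read Ex540/Em590; Rose Bengal sodium reference.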

[19] = biological target: Glucocorticoid receptor (Homo sapiens) (UniProt P04150); experiment: qHTS assay to identify small molecule agonists of the glucocorticoid receptor (GR) signaling pathway (AID 720691; active = well fitted activation curve with a large enough effect in the signal ratio in the repeat runs, not every such curve was filed as active; the % refers to the signal ratio)
Glucocorticoid receptor (Homo sapiens), sequence (P04150 whole entry, looked up): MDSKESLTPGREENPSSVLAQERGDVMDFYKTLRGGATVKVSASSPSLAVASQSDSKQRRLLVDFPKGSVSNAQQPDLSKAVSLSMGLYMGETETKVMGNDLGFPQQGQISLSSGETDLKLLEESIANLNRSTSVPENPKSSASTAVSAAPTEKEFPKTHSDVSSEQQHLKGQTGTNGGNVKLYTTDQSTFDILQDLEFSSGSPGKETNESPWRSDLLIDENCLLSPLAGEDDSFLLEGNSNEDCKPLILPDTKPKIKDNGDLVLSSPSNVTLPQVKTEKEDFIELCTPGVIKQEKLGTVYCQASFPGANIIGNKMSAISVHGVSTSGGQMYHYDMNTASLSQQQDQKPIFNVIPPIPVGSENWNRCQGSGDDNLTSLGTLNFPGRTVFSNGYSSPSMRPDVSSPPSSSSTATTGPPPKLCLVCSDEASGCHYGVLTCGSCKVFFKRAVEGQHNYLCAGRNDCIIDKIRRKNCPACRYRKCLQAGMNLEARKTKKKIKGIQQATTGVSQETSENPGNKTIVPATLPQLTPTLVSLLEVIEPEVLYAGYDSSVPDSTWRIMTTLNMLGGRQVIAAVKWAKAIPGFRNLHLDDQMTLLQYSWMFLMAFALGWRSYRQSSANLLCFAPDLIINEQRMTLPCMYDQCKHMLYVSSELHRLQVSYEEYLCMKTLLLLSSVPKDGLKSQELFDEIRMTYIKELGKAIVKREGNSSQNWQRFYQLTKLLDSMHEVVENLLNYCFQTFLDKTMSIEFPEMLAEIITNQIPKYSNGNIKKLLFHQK
Summary of the method: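 A HeLa cervical cancer line expressing GR and a glucocorticoid response element-driven beta-lactamase gene is treated with compounds for 18 h; LiveBLAzer B/G FRET substrate is then applied and fluorescence read.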

[20] = biological target: Glucocorticoid receptor (Homo sapiens) (UniProt P04150); experiment: qHTS assay to identify small molecule antagonists of the glucocorticoid receptor (GR) signaling pathway (AID 720692; active = well fitted inhibition curve with a large enough effect in the signal ratio in the repeat runs, not every such curve was filed as active; the % refers to the signal ratio; also: potency is read from the fitted curve at half-maximal effect)
Summary of the method: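 GRE-bla HeLa line, dex-stimulated (5 nM final). Compound exposure 18 h, 37 C. Beta-lactamase FRET read after 2 h RT substrate.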

Compound	Potency [1]	Potency [2]	Potency [3]	Potency [4]	Potency [5]	Potency [6]	outcome [7]	outcome [8]	outcome [9]	outcome [10]	outcome [11]	outcome [12]	outcome [13]	outcome [14]	outcome [15]	outcome [16]	outcome [17]	outcome [18]	outcome [19]	Potency [20]
Cc1ccc2ccccc2c1	inactive	inactive	inactive	inactive	inactive	inactive	inactive	inactive	inactive	inactive	inactive	inactive	inactive	inactive	inactive	inactive	–	–	–	–
CCCCCCC#N	inactive	inactive	inactive	inactive	inactive	inactive	inactive	inactive	inactive	inactive	inactive	inactive	–	inactive	inactive	inactive	inactive	inactive	–	–
N#Cc1cc(I)c(O)c(I)c1	4.33 µM (active)	inactive	34.4 µM (active)	inactive	4.33 µM (active)	3.44 µM (active)	inactive	inactive	inactive	inactive	inactive	inactive	–	inactive	inactive	inactive	–	inactive	inactive	–
CCCCNP(N)(N)=S	inactive	inactive	inactive	inactive	inactive	inactive	inactive	inactive	inactive	inactive	inactive	inactive	inactive	inactive	inactive	inactive	inactive	inactive	inactive	–
CCBr	inactive	inactive	inactive	inactive	inactive	inactive	inactive	inactive	inactive	inactive	inactive	inactive	inactive	inactive	inactive	inactive	inactive	inactive	inactive	–
Cc1cc(=O)[nH]o1	inactive	inactive	inactive	inactive	inactive	inactive	inactive	inactive	inactive	inactive	inactive	inactive	inactive	inactive	inactive	inactive	inactive	inactive	inactive	inactive
Nc1ccc(N=Nc2ccc(-c3ccc(N=Nc4c(S(=O)(=O)O)cc5cc(S(=O)(=O)O)c(N=Nc6ccccc6)c(O)c5c4N)cc3)cc2)c(N)c1	inactive	inactive	inactive	inactive	inactive	6.24 µM (active)	inactive	inactive	inactive	inactive	inactive	inactive	inactive	inactive	–	inactive	–	inactive	inactive	–
CC(c1ccc(O)cc1)(c1ccc(O)cc1)c1ccc(O)cc1	6.86 µM (active)	inactive	6.86 µM (active)	inactive	inactive	48.6 µM (active)	inactive	inactive	inactive	inactive	inactive	inactive	inactive	inactive	–	inactive	inactive	inactive	–	19.5 µM (active)
O=C(O)c1ccccc1C(=O)Nc1cccc2ccccc12	inactive	inactive	inactive	inactive	inactive	–	inactive	inactive	inactive	inactive	inactive	inactive	inactive	inactive	inactive	inactive	inactive	inactive	–	–
O=NN1CCCCCC1	inactive	inactive	inactive	inactive	inactive	inactive	inactive	inactive	inactive	inactive	inactive	inactive	inactive	inactive	inactive	inactive	inactive	inactive	–	–
ClCC(Br)CBr (stereo not drawn)	inactive	inactive	inactive	inactive	inactive	–	inactive	inactive	inactive	inactive	inactive	inactive	inactive	inactive	inactive	inactive	inactive	inactive	–	inactive
IC(I)=C(I)I	12.2 µM (active)	inactive	48.6 µM (active)	27.3 µM (active)	inactive	4.33 µM (active)	inactive	inactive	inactive	inactive	inactive	inactive	inactive	inactive	inactive	inactive	inactive	inactive	–	–
c1ccc(CN2CCNCC2)cc1	inactive	inactive	inactive	inactive	inactive	inactive	inactive	inactive	inactive	inactive	inactive	inactive	inactive	inactive	–	inactive	–	inactive	inactive	inactive
COC1=CC(=O)O[C@@H](CCc2ccccc2)C1	inactive	inactive	inactive	inactive	inactive	inactive	–	inactive	inactive	inactive	inactive	inactive	–	inactive	inactive	inactive	inactive	–	inactive	inactive
CCOP(=S)(OCC)Oc1nc(Cl)c(Cl)cc1Cl	inactive	inactive	54.6 µM (active) and inactive	inactive	6.87 µM (active)	13.7 µM (active) and 30.6 µM (active)	inactive	inactive	inactive	inactive	inactive	inactive	inactive	inactive	inactive	inactive	inactive	inactive	inactive	inactive
C#CCOC(C(=O)OCCN(C)C)(c1ccccc1)c1ccccc1	inactive	inactive	inactive	inactive	inactive	–	inactive	inactive	inactive	inactive	inactive	inactive	inactive	inactive	inactive	inactive	inactive	inactive	–	–
C=CC(C)=O	inactive	inactive	inactive	inactive	inactive	inactive	inactive	inactive	inactive	inactive	inactive	inactive	inactive	inactive	inactive	inactive	inactive	inactive	inactive	–
c1ccc(C2CC2)c(OCC2=NCCN2)c1	inactive	inactive	inactive	inactive	inactive	inactive	inactive	inactive	inactive	inactive	inactive	inactive	inactive	inactive	inactive	inactive	–	inactive	inactive	inactive
O=C(NCc1cccnc1)Nc1ccc([N+](=O)[O-])cc1	inactive	inactive	inactive	inactive	inactive	24.3 µM (active)	inactive	inactive	inactive	inactive	inactive	inactive	inactive	inactive	–	inactive	inactive	inactive	–	–
ClC=C(Cl)Cl	inactive	inactive	inactive	inactive	inactive	inactive	inactive	inactive	inactive	inactive	inactive	inactive	inactive	inactive	inactive	inactive	inactive	inactive	–	–
Nc1nc(N)nc(N)n1	inactive	inactive	inactive	inactive	inactive	inactive	inactive	inactive	inactive	inactive	inactive	inactive	–	inactive	inactive	inactive	inactive	inactive	–	inactive
CCC(COC(=O)c1cc(OC)c(OC)c(OC)c1)(c1ccccc1)N(C)C (stereo not drawn)	inactive	inactive	inactive	inactive	inactive	–	inactive	inactive	inactive	inactive	inactive	inactive	inactive	inactive	inactive	inactive	inactive	inactive	–	inactive
COc1cc(CC(C)N)cc2c1OCO2 (stereo not drawn)	inactive	inactive	inactive	inactive	inactive	inactive	–	inactive	inactive	inactive	inactive	inactive	inactive	inactive	inactive	inactive	inactive	inactive	inactive	inactive
Nc1nc(=S)[nH][nH]1	inactive	inactive	inactive	inactive	inactive	inactive	inactive	inactive	inactive	inactive	inactive	inactive	inactive	inactive	inactive	inactive	inactive	inactive	inactive	–
Cn1sc(Cl)cc1=O	inactive	inactive	inactive	inactive	inactive	inactive	inactive	inactive	inactive	inactive	inactive	inactive	inactive	inactive	inactive	inactive	inactive	inactive	inactive	inactive
O=C(O)C(F)(F)C(F)(F)C(F)(F)C(F)(F)C(F)(F)C(F)(F)C(F)(F)C(F)(F)C(F)(F)C(F)(F)F	inactive	inactive	inactive	inactive	inactive	–	inactive	inactive	inactive	inactive	inactive	inactive	inactive	inactive	inactive	inactive	inactive	inactive	–	–
CCCCCCCCOC(=O)c1ccc(C(=O)OCCCCCCCC)c(C(=O)OCCCCCCCC)c1	inactive	inactive	inactive	inactive	inactive	inactive	inactive	inactive	inactive	inactive	inactive	inactive	inactive	inactive	inactive	inactive	inactive	inactive	inactive	inactive
CCCN(CC1CC1)c1c([N+](=O)[O-])cc(C(F)(F)F)cc1[N+](=O)[O-]	inactive	inactive	inactive	inactive	inactive	30.6 µM (active)	inactive	inactive	inactive	inactive	inactive	inactive	inactive	inactive	–	inactive	inactive	–	inactive	inactive
